Compound activity: PubChem BioAssay, National Center for Advancing Translational Sciences (NCATS)
JMJD2A Tudor: JMJD2A Tudor domain (human) inhibition | Potency, µM (doses to about 114 µM), most hits filed as inhibitors | hit rate 4.4% among 390,000 | AID 504339 | O75164 | AlphaScreen JMJD2A-Tudor / H3K4me3 peptide binding; note: nearly all actives have a fitted effect of over 50% in size
HP1b binding inh: blocks HP1-beta chromodomain binding to methylated histone tails; hit rate 0.56% among 390,000; Potency, µM (titrated, usually from 114 µM), usual class: inhibitors; AID 540317; AlphaScreen HP1-beta / biotin-H3K9me3 peptide binding; P83916; note: nearly all actives have a fitted effect of over 70% in size
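Compound inhibition of the preformed complex between 50 nM HP1-beta and 50 nM biotinylated H3K9me3 peptide was read by AlphaScreen. Buffer was PBS pH 7.4 with 0.01% Tween-20. Incubations ran 30 min at room temperature, with 10 ug/mL donor/acceptor beads.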
BAZ2B block: blocks human BAZ2B; hit rate 4.4% among 360,000; AID 504333; Q9UIF8; AlphaScreen BAZ2B-H3K14Ac peptide displacement; Potency, µM (top dose mostly 114 µM), actives largely listed as inhibitors; note: nearly all actives have a fitted effect of over 60% in size
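Protein-peptide AlphaScreen: BAZ2B 50 nM, b-H3K14Ac 50 nM, 1x PBS pH 7.4 + 0.01% Tween-20. Preincubation 30 min RT; cpd 30 min RT (top 110 uM); beads 20 min RT, light-protected.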
G9a inh: blocks human histone lysine methyltransferase G9a; Q96KQ7; G9a H3K9 monomethylation, AlphaScreen, 2 h; Potency, µM (series often up to 102 µM), actives largely listed as inhibitors; hit rate 8.8% among 350,000; AID 504332; note: nearly all actives have a fitted effect of over 75% in size
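Quantitative HTS format: methyltransferase activity on a biotin-tagged H3K9 peptide is measured by AlphaScreen, using a rabbit anti-monomethyl-H3K9 antibody with streptavidin donor and anti-IgG acceptor beads. Final levels are 20 nM enzyme, 500 nM peptide, 20 uM SAM; 2 h RT.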
L3MBTL1 inh: blocks human L3MBTL1; Potency, µM (doses to about 57.1 µM), usual class: inhibitors; hit rate 0.66% among 230,000; AlphaScreen L3MBTL1–H3K9me1 peptide binding; AID 485360; note: nearly all actives have a fitted effect of over 60% in size
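AlphaScreen assay: L3MBTL1 (50 nM final) was preincubated 30 min at room temperature with biotinylated H3(1-15)K9me1 peptide (75 nM final), then 30 min with library compounds; streptavidin donor and nickel chelate acceptor beads (10 ug/mL final) added, 30 min dark.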
GLS inh: inhibitors of human glutaminase (GLS); Potency, µM (doses to about 45.5 µM), usual class: inhibitors; hit rate 0.21% among 410,000; GLS enzymatic activity, qHTS titration
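hKGA in 45 mM KH2PO4 (pH 8.2), 0.02% Tween-20 with compound, then 1mM L-Glutamine (stock as added) plus glutamate oxidase/HRP/Amplex red coupling mix. Fluorescence read initially and after 30 min at RT; signal change reflects glutamate formation.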
Each line names hits and unclear results; the compound was inactive in the other large screens. Only some compounds are listed: those with a hit (about 10% of all), similar ones and a draw of the others. Calls come from the whole dose curve; as a rule, active = well fitted curve in the direction sought with a large enough effect; inconclusive = small, poorly fitted or top-dose-only effect, or another doubt; inactive = no such curve, though single readings can be large; an effect the other way counts as inactive or inconclusive.

Cc1ccc(Cl)cc1NC(=O)Cn1cc(S(=O)(=O)Cc2ccccc2Cl)c2ccccc21	none (no result: L3MBTL1 inh)
Nc1nccc(/C=C/c2ccc(Cl)cc2)n1	none
COc1ccccc1NC(=O)c1sc(-c2ccc(Cl)cc2)cc1N	none (no result: L3MBTL1 inh)
O=C(c1ccc(Cl)cc1)[C@@H]1[C@@H]2C(=O)N(c3cccc4ccccc34)C(=O)[C@@H]2C2c3ccccc3C=NN21 (stereo not given in full)	JMJD2A Tudor inconclusive, G9a inh 20µM
Cc1ccc2c(c1)=C(c1sc(N(C)c3ccc(O)cc3)nc1O)C(=O)N=2	G9a inh 45µM (no result: L3MBTL1 inh)
CCOC(=O)C1=C(Cn2cnc3ccccc32)NC(=O)NC1c1ccc(Cl)cc1 (stereo not given)	none (no result: L3MBTL1 inh)
Fc1cccc(CNc2ncnc3ccc(-c4cccnc4)cc23)c1	none (no result: JMJD2A Tudor, HP1b binding inh, GLS inh)
O=C(/C=C/c1ccc(O)cc1)c1ccccc1	none (no result: G9a inh)
COc1ccc2c(c1)c(/C=N/Nc1ccc(C(=O)O)cc1)c(C)n2C	JMJD2A Tudor inconclusive, BAZ2B block inconclusive, G9a inh 8.9µM (no result: L3MBTL1 inh)
COc1cc(C2c3c(-c4ccccc4O)n[nH]c3C(=O)N2Cc2ccco2)cc(OC)c1OC (stereo not given)	none (no result: G9a inh, L3MBTL1 inh)
CSc1ccc(CN2CCCCCC2)cc1	JMJD2A Tudor 5µM, HP1b binding inh inconclusive, G9a inh 11µM
O=C(CN1CCOCC1)Nc1ccc(Cl)c(Cl)c1	JMJD2A Tudor 28µM, HP1b binding inh inconclusive, G9a inh 8.9µM
NNc1nccc(Nc2ccccc2C(=O)O)n1	JMJD2A Tudor inconclusive, BAZ2B block 25µM, G9a inh inconclusive, L3MBTL1 inh inconclusive, GLS inh inconclusive
O=C1C2C3C=CC(C3)C2C(=O)N1CN(Cc1ccccc1)CN1C(=O)C2C3C=CC(C3)C2C1=O (stereo not given)	none
CC(C)COCc1ccc(O)c2ncccc12	JMJD2A Tudor 45µM, BAZ2B block 25µM, L3MBTL1 inh 20µM
CN(Cc1ccc(F)cc1)S(=O)(=O)c1nnc(NC(=O)c2ccc(F)cc2)s1	none (no result: L3MBTL1 inh)
O=C(O)[C@@H]1[C@H]2C[C@H]3c4[nH]c5ccccc5c4CCN3C[C@@H]2CC[C@@H]1O	JMJD2A Tudor 56µM, BAZ2B block inconclusive, G9a inh inconclusive, GLS inh inconclusive
CC(NCc1ccccc1O)c1ccccc1 (stereo not given)	none
COCCCNCCCCOc1ccc(OCc2ccccc2)cc1	JMJD2A Tudor 20µM, HP1b binding inh inconclusive, BAZ2B block 45µM (no result: G9a inh)
CCn1c(SCC(=O)NCc2ccco2)nc2c(c1=O)SC(C)C2 (stereo not given)	G9a inh 14.1µM
CC(/C=C1\SC(=S)N(NC(=O)c2ccncc2)C1=O)=C\c1ccccc1	JMJD2A Tudor inconclusive, BAZ2B block inconclusive, G9a inh inconclusive
O=C(Nc1nccs1)NC(C(F)(F)F)C(F)(F)F	none (no result: L3MBTL1 inh)
Cc1occc1C(=O)/C(C#N)=C/c1ccc(O)c(Br)c1	G9a inh 50.1µM (no result: L3MBTL1 inh)
COc1ccccc1C(CC(=O)Nc1nccs1)c1ccco1 (stereo not given)	JMJD2A Tudor inconclusive
O=C(COc1ccccc1)NCC(c1cccs1)S(=O)(=O)c1ccc(Cl)cc1 (stereo not given)	JMJD2A Tudor 18µM, HP1b binding inh 14µM, G9a inh 10µM (no result: L3MBTL1 inh)
